Measured values from PubChem BioAssay AID1851 (National Center for Advancing Translational Sciences (NCATS), 2009).
In all, about 16,000 compounds went through this assay and about 5,100 (32%) were called active. Inconclusive results (about 25%) are left out. The list shows a part of the results. A number with no mark means an inactive call. Calls follow the shape of the dose curve; as a rule, active = well fitted curve in the direction sought with a large enough effect; inconclusive = small, poorly fitted or top-dose-only effect, or effect the other way; inactive = no such curve, though single readings can be large or run the other way.

What follows are compounds tested against Cytochrome P450 3A4 (Homo sapiens) (UniProt P08684) (assay: Cytochrome panel assay with activity outcomes). Conditions: recombinant CYP, pro-luciferin dealkylation, luminescence, p450-cyp3a4; series mostly up to 57.1 µM.
Cytochrome P450 3A4 (Homo sapiens), sequence (P08684 whole entry, looked up): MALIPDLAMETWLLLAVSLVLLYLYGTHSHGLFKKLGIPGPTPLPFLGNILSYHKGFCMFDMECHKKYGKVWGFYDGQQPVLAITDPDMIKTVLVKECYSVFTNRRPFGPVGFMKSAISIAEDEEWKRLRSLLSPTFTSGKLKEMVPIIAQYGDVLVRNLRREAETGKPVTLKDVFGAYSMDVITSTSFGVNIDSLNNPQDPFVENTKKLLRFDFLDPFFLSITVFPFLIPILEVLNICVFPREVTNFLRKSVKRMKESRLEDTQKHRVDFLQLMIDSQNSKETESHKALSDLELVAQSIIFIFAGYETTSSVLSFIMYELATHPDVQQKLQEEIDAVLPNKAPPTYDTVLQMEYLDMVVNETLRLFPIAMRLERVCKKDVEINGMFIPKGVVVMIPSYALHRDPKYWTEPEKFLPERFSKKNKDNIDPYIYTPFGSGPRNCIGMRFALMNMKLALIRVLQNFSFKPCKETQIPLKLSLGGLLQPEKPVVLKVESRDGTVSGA
% is scaled to controls: 0 for no effect and ±100 for the full control effect.

Structure (SMILES) | AC50 | activity, negative = inhibition
O=C(COc1ccc(-c2ccccc2)cc1)N/N=C/c1ccccc1Br | 14.1 µM (active) | –
Cc1ccc(NC(=O)c2nnn(-c3cc(C)cc(C)c3)c2N)cc1 | – | 5.32% [at 2.29 µM]
Cc1sc2c(c1C)c(=O)n(-c1ccccc1)c1nnc(C)n21 | inactive | –
CO[C@H]1[C@@H](OC(N)=O)[C@H](O)[C@@H](Oc2ccc3c(O)c(NC(=O)c4ccc(O)c(CC=C(C)C)c4)c(=O)oc3c2C)OC1(C)C | – | -7.19% [at 25.6 µM]
O=c1nc(-c2ccccc2)cn[nH]1 | inactive | –
Cc1noc(C)c1C(=O)N1CCC[C@@]2(CCN(C(=O)NC(C)C)C2)C1 | inactive | –
COCCn1c(=O)c(-c2cccc(C#N)c2)nc2cnc(N3CCNCC3)nc21 | 20 µM (active) | –
COC(=O)[C@H](C)NC(=O)[C@@H](C)CO | – | -19.6% [at 11.4 µM]
O=C(/C=C/c1ccccc1)N/C(=C/c1ccccc1)C(=O)Nc1ccccc1O | 14.1 µM (active) | –
Cc1cccc(NC(=O)c2onc3c2CCCC3)c1C | inactive | –
CC(=O)NN1C(=O)c2ccc(Oc3cccc([N+](=O)[O-])c3)cc2C1=O | inactive | –
CCCCC#Cc1nc(NC)c2ncn([C@@H]3O[C@@H](CO)[C@H](O)[C@H]3O)c2n1 | inactive | –
O=C(O)C[C@H](Cc1ccccc1Cl)C(=O)O | – | -7.24% [at 11.4 µM]
N[C@@H](C(=O)O)c1ccc(C(=O)O)cc1 | inactive | –
COC(=O)C(NS(=O)(=O)c1ccc(NC(C)=O)cc1)C(C)C (stereo unspecified) | inactive | –
COCCCn1c(=S)[nH]c2ncccc2c1=O | inactive | –
CCOCCCN1C(=O)CN(C2CCCCCC2)C(=O)C1c1ccc(OC)cc1 (stereo unspecified) | 12.6 µM (active) | –
Cc1ccc(C)c(/C(O)=C2\C(=O)C(=O)N(Cc3cccnc3)C2c2cccnc2)c1 (stereo unspecified) | inactive | –
CCNc1ncc2nc(-c3cn(C)c4ccccc34)c(=O)n(Cc3cccc(OC)c3)c2n1 | 3.98 µM (active) | –
Cc1ccnc(NS(=O)(=O)c2ccc(N)cc2)n1 | inactive | –
Cc1cc(C)c2c(-n3cccc3)n[nH]c2n1 | inactive | –
COc1cccc(-c2nc(NCc3cccnc3)c3ccccc3n2)c1 | 2 µM (active) | –
Cc1ccc(C(=O)c2cn[nH]c2-c2cc(Cl)ccc2O)cc1 | 3.98 µM (active) | –
O=[N+]([O-])c1ccc(N2CCCC2)cc1NCc1ccccc1 | 15.8 µM (active) | –

Structure (SMILES) | AC50 | activity, negative = inhibition
CCOC(=O)C1=C(c2ccccc2)OC(N)=C(C#N)C1c1ccc(Cl)s1 (stereo unspecified) | inactive | –
CSC(=NC#N)N1CCN(c2ccc(Cl)cc2)CC1 | inactive | –
CN(Cc1ccco1)c1ccnc(-c2ccoc2)n1 | inactive | –
c1cncc(-c2nc(NCc3cccs3)c3ccccc3n2)c1 | 2 µM (active) | –
CC(C)n1cc(/C=C2/SC(=O)N(CC(=O)Nc3ccc4c(c3)OCO4)C2=O)c2ccccc21 | 0.316 µM (active) | –
CN(C)c1ccc(-c2cncnc2Nc2ccccc2)cc1 | 0.631 µM (active) | –
CCOC(=O)c1c(NC(=O)CSc2nnnn2C)sc(C)c1C | 14.1 µM (active) | –
Cc1cc(C)cc(-n2nnnc2SCC(=O)Nc2nc(-c3ccc(F)cc3)cs2)c1 | 1.58 µM (active) | –
C[C@@H](CN1c2ccccc2Sc2ccccc21)N(C)C | inactive | –
COc1cccc(Nc2ncc3nc(C)c(=O)n(CCc4ccccc4)c3n2)c1 | 7.94 µM (active) | –
COc1cccc(Cn2c(=O)c(-c3cccc(C#N)c3)nc3cnc(OC)nc32)c1 | 3.16 µM (active) | –
COc1ccc(Oc2ncc3nc(-c4cc(F)cc(F)c4)c(=O)n(C)c3n2)cc1 | 5.01 µM (active) | –
COCCn1c(=O)c(-c2cccs2)nc2cnc(N(C)C)nc21 | 7.94 µM (active) | –
O=c1ccc(NS(=O)(=O)c2ccccc2)cn1Cc1ccc(Cl)c(Cl)c1 | 6.31 µM (active) | –
O=C(O)CCC(=O)c1ccc2ccc3cccc4ccc1c2c34 | – | -10.9% [at 11.4 µM]
CC(=O)Nc1ccc(OCC(O)Cn2cnc3ccccc32)cc1 (stereo unspecified) | 14.1 µM (active) | –
CC1(C)C2([N+](=O)[O-])CN3CC1([N+](=O)[O-])CN(C2)C31CCCC1 | inactive | –
COc1ccccc1CNc1ncnc2ccc(-c3ccccc3CN(C)C)cc12 | 12.6 µM (active) | –
COC(=O)c1cc(NC(=O)/C=C/c2ccc3c(c2)OCO3)cc(C(=O)OC)c1 | 0.794 µM (active) | –
N=C(N)N1CCc2ccccc2C1 | – | -3.56% [at 25.6 µM]
COCCn1c(Cc2ccccc2)nnc1SCc1nc2ccccc2c(=O)[nH]1 | 3.16 µM (active) | –
Clc1ccc(-c2nc3ncccn3c2Nc2ccc3c(c2)OCCO3)cc1 | 4.47 µM (active) | –
CNc1cc(NS(=O)(=O)c2ccc(N)cc2)nc(NC)n1 | 0.794 µM (active) | –
CN(C)c1ccc(-c2ccc3ncnc(-n4ccnc4)c3c2)cc1 | 1 µM (active) | –

Structure (SMILES) | AC50 | activity, negative = inhibition
CCNc1ncc2nc(CCc3ccccc3)c(=O)n(C3CC3)c2n1 | 15.8 µM (active) | –
O=C(NC1CCCC1)c1cnn2c(C(F)(F)F)cc(-c3ccco3)nc12 | 14.1 µM (active) | –
COCCn1c(=O)c(-c2cccs2)nc2cnc(N3CCNCC3)nc21 | 15.8 µM (active) | –
CC(=O)Oc1cc(C(F)(F)F)ccc1C(=O)O | inactive | –
Cc1nn(Cc2ccc([N+](=O)[O-])cc2)c(=O)n1-c1cccc(F)c1 | inactive | –
CCN(CCCc1ccccc1)CCCc1ccccc1 | inactive | –
COc1cccc(N2CCN(C(=O)Nc3ccc4c(c3)NC(=O)CO4)CC2)c1 | inactive | –
C[N+](C)(N)Cc1csc(-c2ccc(Cl)cc2)n1 | – | -0.841% [at 11.4 µM]
O=C(O)COC(=O)Cc1ccccc1Nc1c(Cl)cccc1Cl | – | -3.09% [at 25.6 µM]
COc1ccc2[nH]cc(CCNc3ncnc4ccc(-c5c(C)noc5C)cc34)c2c1 | 3.16 µM (active) | –
Clc1ccc(N2CCCCCC2)nn1 | inactive | –
CC(C)CN(C)c1nc(N)c(C(=O)N=C(N)N)nc1Cl | inactive | –
Cc1cnc(C(=O)OCC(=O)NC(C)C)cn1 | – | -1.72% [at 2.29 µM]
CCN(CC)c1ccc(NC(=O)c2cccnc2)c(C)c1 | – | 1.22% [at 2.29 µM]
OCCN(Cc1ccccc1)Cc1cccc(Cl)c1Cl | – | 9.74% [at 11.4 µM]
COc1ccccc1CN1CC[C@@]2(CCCN(S(=O)(=O)c3ccccc3)C2)C1 | 10 µM (active) | –
COc1ccc(C(=O)N2CCC3(CCN(C)CC3)CC2)cc1 | inactive | –
COc1ccccc1CNc1ccnc(-c2ccoc2)n1 | 2.51 µM (active) | –
CN1/C(=C\C(=O)COC(=O)Cn2nnc(-c3ccccc3)n2)C(C)(C)c2ccccc21 | 14.1 µM (active) | –
CCc1nc2c(c(SC)nn2-c2ccccc2)c(N)c1C(=O)OC | – | -21.9% [at 11.4 µM]
COC(=O)[C@H](CCSC)NC(=O)C/C=C\[C@@H](C)CO | – | -19.4% [at 11.4 µM]
Cc1nc2c(C)cccn2c1/C(O)=C1\C(=O)C(=O)N(CCN2CCOCC2)C1c1cccs1 (stereo unspecified) | inactive | –
CCOC(=O)c1c(C)[nH]c(C(=O)OCC(=O)NC2CCS(=O)(=O)C2)c1C (stereo unspecified) | inactive | –
Nc1ccn([C@H]2O[C@@H](COP(=O)(O)O)[C@@H](O)[C@H]2O)c(=O)n1 | – | -4.22% [at 11.4 µM]

Structure (SMILES) | AC50 | activity, negative = inhibition
O=C(CCN1CCCCC1)c1csc2ccccc12 | – | -13.8% [at 11.4 µM]
Brc1[nH]nc2ccccc12 | inactive | –
O=C(CN1CCCC1)N/N=C/c1ccc(-c2cccc(Cl)c2)o1 | – | 13.8% [at 2.29 µM]
CC1(C)CC(=O)C(CCCN2C(=O)c3ccccc3C2=O)C(=O)C1 | inactive | –
COC(=O)c1[nH]c2cc(OC)ccc2c1NC(=O)c1ccc2c(c1)OCO2 | 7.94 µM (active) | –
Cc1cc(C)n(-c2nc3c(c(=O)[nH]c(=O)n3C)n2CC(C)C)n1 | inactive | –
COC(=O)[C@H](Cc1ccccc1)NC(=O)[C@@H](C)CO | – | -44.5% [at 11.4 µM]
COCCn1c(=O)c(-c2cccc(C#N)c2)nc2cnc(OCc3ccccc3)nc21 | 10 µM (active) | –
c1ccc2c(c1)ncn2Cc1nnc2sc(-c3ccc4c(c3)OCO4)nn12 | 2.24 µM (active) | –
CC(C)CC(C(=O)NCC1CCCO1)N(C(=O)Cn1nnc(-c2ccc(F)cc2)n1)c1cccc(C(F)(F)F)c1 (stereo unspecified) | 10 µM (active) | –
CN(Cc1cnc2nc(N)nc(N)c2n1)c1ccc(C(=O)N[C@@H](CCC(=O)O)C(=O)O)cc1 | inactive | –
Cn1cccc1C(=O)C(=O)Nc1cccc(Cl)c1Cl | inactive | –
COC(=O)c1sccc1NC(=O)c1cc(-c2cc(C)ccc2C)nc2ccccc12 | 4.47 µM (active) | –
O=C(O)/C=C\C(=O)NCc1ccccc1 | inactive | –
CN(C)C=Nc1ccc2nn(-c3ccccc3)nc2c1 | – | -3.41% [at 2.29 µM]
Cc1ccc(NC(=O)CCC(=O)NNS(=O)(=O)c2ccccc2)c(C)c1 | – | 21.8% [at 2.29 µM]
Cc1ccc(C(=O)N2CCN(c3cc(=O)[nH]nc3-c3ccccc3)CC2)cc1 | inactive | –
COc1cc(O)c2c(O)c3c(c4c2c1[C@@]1(C4)C(C)=CCCC1(C)C)[C@H](O)[C@@]1(O)CC(=O)C(C(N)=O)=C(O)[C@]1(O)C3=O | – | -13.9% [at 11.4 µM]
Nc1ccc(C(=O)NCC(=O)O)cc1 | – | -3.58% [at 25.6 µM]
Cc1ccc(-c2n[nH]c(=S)n2/N=C/c2cccn2C)cc1 | 12.6 µM (active) | –
O=C(CSc1nnc2sc3ccccc3n12)NCc1ccco1 | – | -18.1% [at 11.4 µM]
CC(C)CN1CCCC2(CCN(S(=O)(=O)c3ccccc3)CC2)C1 | 15.8 µM (active) | –
c1cc(CSSCc2ccncc2)ccn1 | 2.51 µM (active) | –
O=C(Nc1cccc(-c2nc3ccccc3s2)c1)c1ccc2c(c1)OCO2 | 2.24 µM (active) | –
